Measurements reported in PubChem BioAssay AID1159580 (chemical genetic matrix, 2015).
Screen size: about 5,500 compounds; about 2,000 (36%) were called active. Not shown: some 18% with an inconclusive outcome. No stated cut-off is given here; in the data, active means normalized growth mostly below about 0.91 (no sharp cut-off); inconclusive means no clear call, values can overlap the other calls; inactive means mostly above about 0.92. The list shows a part of the results.

Assay: chemical genetic growth profiling, strain panel (AID 1159580);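 further: tested at 20 µM; growth read once vehicle control cultures reached saturation at 30 °C; 1 = growth at the plate median or of vehicle wells; lower values mean less growth of the strain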
Settings: S. cerevisiae deletion strains, growth OD
[1] = locus YAL013W, strain DEP1, hits give low values
[2] = locus YBR229C, strain ROT2, hits give low values
[3] = locus YDL101C, strain DUN1, hits give low values
[4] = locus YDR150W, strain NUM1, hits give low values
[5] = locus YEL061C, strain CIN8, hits give low values
[6] = locus YGR078C, strain PAC10, hits give low values
[7] = locus YHR030C, strain SLT2, hits give low values
[8] = locus YHR087W, strain rtc3, hits give low values
[9] = locus YJR043C, strain POL32, hits give low values
[10] = locus YJR075W, strain HOC1, hits give low values
[11] = locus YLR039C, strain RIC1, hits give low values
[12] = locus YLR058C, strain SHM2 (second series), hits give low values
[13] = locus YLR085C, strain ARP6, hits give low values
[14] = locus YLR262C, strain YPT6, hits give low values
[15] = locus YML094W, strain GIM5, hits give low values
[16] = locus YMR219W, strain ESC1, hits give low values
[17] = locus YMR263W, strain SAP30, hits give low values
[18] = locus YNL153C, strain GIM3, hits give low values
[19] = locus YNL298W, strain CLA4 (second series), hits give low values
[20] = locus YNL322C, strain KRE1, hits give low values
[21] = locus YNR030W, strain Alg12, hits give low values
[22] = locus YPL055C, strain LGE1, hits give low values
[23] = locus YPL241C, strain CIN2, hits give low values
[24] = locus YPR135W, strain CTF4, hits give low values
[25] = locus YCL061C, strain MRC1, hits give low values
[26] = locus YHR079C, strain IRE1, hits give low values
[27] = locus YJL095W, strain BCK1, hits give low values
[28] = locus YJR066W, strain TOR1, hits give low values
[29] = locus YLR113W, strain HOG1, hits give low values
[30] = locus YNL183C, strain NPR1, hits give low values
[31] = locus YOR231W, strain MKK1, hits give low values
[32] = locus YPL256C, strain CLN2, hits give low values

Measured: normalized growth

C/C(=N/OC(=O)c1ccc(Cl)cc1)c1ccc(F)cc1
active: [5] 0.889 | [7] 0.448 | [9] 0.914 | [10] 0.847 | [11] 0.515 | [13] 0.598 | [14] 0.462 | [15] 0.809 | [18] 0.908 | [21] 0.879 | locus YOL006C, strain TOP1, hits give low values 0.467 | [22] 0.811 | [23] 0.829
inactive: [1] 0.946 | [2] 0.96 | [3] 0.952 | [4] 0.913 | [6] 0.961 | [8] 0.953 | [12] 0.982 | [16] 0.957 | [17] 0.939 | locus YNL128W, strain TEP1, hits give low values 0.943 | [19] 0.85 | [20] 0.975 | [24] 0.763

C/C(=N/NC1=NCCN1)c1ccc(F)cc1
inactive: [1] 1.01 | [2] 0.993 | [25] 0.997 | [3] 0.979 | [4] 0.907 | [5] 1.01 | [6] 0.995 | [7] 1.01 | [8] 0.987 | [9] 1 | [10] 0.992 | locus YKL190W, strain CNB1, hits give low values 1.01 | [11] 1.04 | [12] 1.01 | [13] 0.996 | [14] 0.997 | [15] 0.996 | [16] 1 | [17] 0.998 | [18] 0.987 | [19] 1.02 | [20] 1 | [21] 1.01 | [22] 1.01 | [23] 1.03 | [24] 1.02

O=C(NC(=O)c1c(F)cccc1F)Nc1cc(Cl)c(OC(F)(F)C(F)C(F)(F)F)cc1Cl (stereo not drawn)
inactive: locus YAL021C, strain ccr4, hits give low values 0.983 | locus YAL026C, strain drs2, hits give low values 0.987 | locus YAL030W, strain snc1, hits give low values 0.998 | locus YBL061C, strain skt5, hits give low values 0.974 | locus YBR009C, strain hhf1, hits give low values 0.997 | locus YBR023C, strain chs3, hits give low values 0.981 | locus YBR171W, strain sec66, hits give low values 0.987 | locus YBR231C, strain swc5, hits give low values 0.977 | locus YBR279W, strain paf1, hits give low values 0.988 | locus YCL011C, strain gbp2, hits give low values 0.987 | locus YCL016C, strain dcc1, hits give low values 0.988 | [25] 0.989 | locus YCL069W, strain vba3, hits give low values 0.99 | locus YCR088W, strain abp1, hits give low values 0.988 | locus YDL005C, strain med2, hits give low values 0.984 | locus YDL040C, strain nat1, hits give low values 0.98 | locus YDR001C, strain nth1, hits give low values 0.991 | locus YDR069C, strain doa4, hits give low values 0.989 | locus YDR137W, strain rgp1, hits give low values 0.988 | locus YDR159W, strain sac3, hits give low values 1 | locus YDR195W, strain ref2 1.01 | locus YDR297W, strain sur2, hits give low values 0.978 | locus YDR334W, strain swr1, hits give low values 0.981 | locus YDR335W, strain msn5, hits give low values 0.99 | locus YDR392W, strain spt3, hits give low values 0.98 | locus YEL003W, strain gim4, hits give low values 1.01 | locus YEL037C, strain rad23, hits give low values 0.991 | locus YEL061C, strain CIN8 (second series), hits give low values 0.995 | locus YER015W, strain faa2, hits give low values 0.983 | locus YER016W, strain bim1, hits give low values 0.996 | locus YER111C, strain swi4, hits give low values 0.982 | locus YER155C, strain BEM2 (second series), hits give low values 0.998 | locus YFR010W, strain ubp6, hits give low values 0.986 | locus YGL167C, strain pmr1, hits give low values 0.977 | locus YGL173C, strain kem1, hits give low values 0.999 | locus YGL227W, strain vid30, hits give low values 0.997 | locus YGL240W, strain doc1, hits give low values 0.99 | locus YGL253W, strain hxk2, hits give low values 0.987 | locus YHR013C, strain ard1, hits give low values 0.96 | locus YHR027C, strain rpn1, hits give low values 0.996 | [7] 1.04 | [26] 1.03 | locus YHR142W, strain chs7, hits give low values 0.997 | locus YJL092W, strain hpr5, hits give low values 0.993 | locus YJL095W, strain BCK1 (second series), hits give low values 0.986 | [27] 1.04 | locus YJL115W, strain asf1, hits give low values 0.987 | locus YJL129C, strain trk1, hits give low values 0.988 | locus YJL154C, strain vps35, hits give low values 0.985 | locus YJL164C, strain tpk1, hits give low values 0.988 | locus YJL166W, strain qcr8, hits give low values 0.995 | locus YJL187C, strain SWE1, hits give low values 0.986 | [28] 0.977 | locus YKL160W, strain elf1, hits give low values 0.983 | locus YKR026C, strain gcn3, hits give low values 0.989 | locus YKR091W, strain srl3, hits give low values 0.989 | locus YLL001W, strain dnm1, hits give low values 0.996 | locus YLL026W, hits give low values 0.995 | locus YLL041C, strain sdh2, hits give low values 0.994 | locus YLR027C, strain aat2, hits give low values 0.993 | [29] 1.01 | locus YLR221C, strain rsa3, hits give low values 0.984 | locus YLR258W, strain gsy2, hits give low values 0.999 | locus YLR262C, strain YPT6 (second series), hits give low values 0.995 | locus YLR320W, strain mms22, hits give low values 0.981 | locus YLR342W, strain FKS1, hits give low values 0.985 | locus YLR357W, strain rsc2, hits give low values 0.994 | locus YLR370C, strain arc18, hits give low values 0.986 | locus YLR384C, strain iki3, hits give low values 0.976 | locus YML120C, strain ndi1, hits give low values 0.987 | locus YMR058W, strain fet3, hits give low values 0.994 | locus YMR125W, strain sto1, hits give low values 0.979 | locus YMR129W, hits give low values 0.997 | locus YMR205C, strain PFK2, hits give low values 0.982 | locus YMR231W, strain pep5, hits give low values 1 | locus YNL071W, strain lat1, hits give low values 0.992 | [30] 0.973 | locus YNL209W, strain ssb2, hits give low values 0.978 | locus YNL248C, strain rpa49, hits give low values 0.991 | locus YNL322C, strain KRE1 (second series), hits give low values 0.993 | locus YNR049C, strain mso1, hits give low values 0.986 | locus YOR001W, strain rrp6, hits give low values 0.987 | locus YOR070C, strain gyp1, hits give low values 0.989 | locus YOR080W, strain dia2, hits give low values 0.991 | locus YOR083W, strain WHI5, hits give low values 0.988 | locus YOR106W, strain vam3, hits give low values 0.994 | [31] 0.992 | locus YOR265W, strain rbl2, hits give low values 0.985 | locus YOR270C, strain vph1, hits give low values 0.987 | locus YOR290C, strain snf2, hits give low values 0.977 | locus YPL051W, strain arl3, hits give low values 0.997 | locus YPL078C, strain atp4, hits give low values 0.99 | locus YPL106C, strain sse1, hits give low values 0.976 | locus YPL240C, strain hsp82, hits give low values 0.984 | [32] 1.03

O=C(Nc1cccc(C(F)(F)F)c1)Oc1ccc(F)cc1Cl
active: [7] 0.822 | [29] 0.762 | [32] 0.778
inactive: locus YAR019C, strain CDC15, hits give low values 0.977 | locus YBL105C, strain PKC1, hits give low values 0.977 | locus YBR135W, strain CKS1, hits give low values 0.982 | locus YBR136W, strain MEC1, hits give low values 0.98 | locus YBR160W, strain CDC28, hits give low values 0.979 | locus YDL017W, strain CDC7, hits give low values 0.985 | locus YDL028C, strain MPS1, hits give low values 0.977 | [3] 0.992 | locus YDL108W, strain KIN28, hits give low values 0.97 | locus YDL132W, strain cdc53, hits give low values 0.974 | locus YDL214C, strain PRR2, hits give low values 0.978 | locus YDR052C, strain DBF4, hits give low values 0.985 | locus YDR054C, strain cdc34, hits give low values 0.975 | locus YDR226W, strain ADK1, hits give low values 0.975 | locus YDR477W, strain SNF1, hits give low values 0.993 | locus YER123W, strain YCK3, hits give low values 0.965 | locus YER133W, strain GLC7, hits give low values 0.983 | locus YFL009W, strain cdc4, hits give low values 0.974 | locus YFL029C, strain CAK1, hits give low values 0.977 | locus YFR003C, strain YPI1, hits give low values 0.982 | locus YFR019W, strain FAB1, hits give low values 0.987 | locus YFR028C, strain CDC14, hits give low values 0.98 | locus YGR040W, strain KSS1, hits give low values 0.977 | locus YGR052W, strain FMP48, hits give low values 1 | locus YGR092W, strain DBF2, hits give low values 0.951 | [26] 0.87 | locus YHR082C, strain KSP1, hits give low values 1.1 | locus YHR205W, strain SCH9, hits give low values 0.951 | locus YIL147C, strain SLN1, hits give low values 0.975 | [27] 0.955 | locus YJL128C, strain PBS2, hits give low values 0.947 | locus YJL157C, strain FAR1, hits give low values 0.98 | locus YJR016C, strain ILV3, hits give low values 0.984 | locus YJR066W, strain TOR1 (second series), hits give low values 0.938 | [28] 1.04 | locus YKL048C, strain ELM1, hits give low values 1 | locus YKL067W, strain YNK1, hits give low values 1.01 | locus YKL101W, strain HSL1, hits give low values 0.983 | locus YKL193C, strain SDS22, hits give low values 0.983 | locus YKL203C, strain TOR2, hits give low values 1.02 | locus YLR133W, strain CKI1, hits give low values 0.976 | locus YLR403W, strain SFP1, hits give low values 0.964 | locus YML070W, strain DAK1, hits give low values 0.979 | locus YMR001C, strain CDC5, hits give low values 0.984 | locus YMR205C, strain PFK2 (second series), hits give low values 1 | locus YMR277W, strain FCP1, hits give low values 0.977 | locus YNL006W, strain LST8, hits give low values 0.976 | locus YNL020C, strain ARK1, hits give low values 0.967 | locus YNL161W, strain CBK1, hits give low values 0.983 | [30] 0.998 | locus YNL207W, strain RIO2, hits give low values 0.972 | locus YNL222W, strain SSU72, hits give low values 0.973 | locus YNL307C, strain MCK1 (second series), hits give low values 0.982 | locus YOL078W, strain AVO1, hits give low values 0.983 | locus YOL136C, strain PFK27, hits give low values 0.969 | locus YOR061W, strain CKA2, hits give low values 0.983 | locus YOR119C, strain RIO1, hits give low values 1.05 | [31] 0.912 | locus YOR329C, strain SCD5, hits give low values 0.979 | locus YPL031C, strain PHO85, hits give low values 0.97 | locus YPL153C, strain RAD53, hits give low values 0.974 | locus YPL204W, strain HRR25, hits give low values 0.992 | locus YPL209C, strain IPL1, hits give low values 0.979 | locus YPR025C, strain CCL1, hits give low values 0.979 | locus YPR106W, strain ISR1, hits give low values 0.99 | locus YPR111W, strain DBF20, hits give low values 0.964 | strain NNK1, hits give low values 0.989 | strain TSCII, hits give low values 0.972
